From PubChem BioAssay (NCI)
About 79,000 compounds went through this panel and 15% of them were active in at least one assay; those are over-represented in the sample as a whole. Activity calls are given as the source filed them. No stated cut-off is given here; in the data, active means growth inhibition above about 70%; inactive means the rest.

How the values were obtained:
[1] = NCI Yeast Anticancer Drug Screen. Data for the rad52 strain (AID 147);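 further: 0% = growth of vehicle-treated control cultures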; conditions: S. cerevisiae rad52 mutant growth inhibition, active compounds read high
Outline: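 Here a repair-compromised yeast strain receives each compound; its growth is then quantified and normalised to vehicle-only controls.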

[2] = NCI Yeast Anticancer Drug Screen. Data for the wt1 strain (AID 149);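 further: 0% = growth of vehicle-treated wt1 cultures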; conditions: S. cerevisiae wt1 strain (SPY 50644) growth inhibition, active compounds read high
Outline: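 Readout: yeast growth inhibition, normalised to vehicle controls, in the wt1 strain exposed to test compounds.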

[3] = NCI Yeast Anticancer Drug Screen. Data for the rad50EPP+ strain (AID 151);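 further: 0% = growth of vehicle-treated control cultures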; conditions: S. cerevisiae rad50 mutant strain, active compounds read high
Outline: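 Read-out is yeast growth inhibition relative to vehicle; cells used were the rad50EPP+ strain.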

[4] = NCI Yeast Anticancer Drug Screen. Data for the mgt1 strain (AID 153); conditions: S. cerevisiae mgt1 mutant growth inhibition, active compounds read high
Outline: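 Measured: inhibition of mgt1 yeast growth by compound, normalized to vehicle-treated cultures.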

[5] = NCI Yeast Anticancer Drug Screen. Data for the rad50 strain (AID 155);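 further: 0% = growth of vehicle-only cultures of the same strain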; conditions: S. cerevisiae rad50 strain growth inhibition, active compounds read high
Outline: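 Compounds were tested on a yeast strain with an engineered DNA damage repair alteration; the reported value is growth inhibition normalised to vehicle treatment.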

[6] = NCI Yeast Anticancer Drug Screen. Data for the mec2-1 strain (AID 157); conditions: S. cerevisiae mec2-1 strain, active compounds read high
Outline: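 Using mec2-1 yeast: add compound, measure growth, express inhibition versus vehicle-treated cultures.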

[7] = NCI Yeast Anticancer Drug Screen. Data for the rad14 strain (AID 159);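 further: 0% = growth of vehicle-treated control cultures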; conditions: S. cerevisiae rad14 strain growth inhibition, active compounds read high
Outline: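 Compound-treated yeast with a defined DNA-repair lesion; growth inhibition normalised to vehicle-treated cultures.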

[8] = NCI Yeast Anticancer Drug Screen. Data for the sgs1 mgt1 strain (AID 161);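 further: 0% = growth of cultures given vehicle only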; conditions: S. cerevisiae sgs1 mgt1 strain, active compounds read high
Outline: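 Compounds are added to genetically altered yeast, and growth is compared with cultures given vehicle alone to give percent inhibition.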

[9] = NCI Yeast Anticancer Drug Screen. Data for the CLN2oe strain (AID 163);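 further: 0% = growth of vehicle-only control cultures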; conditions: S. cerevisiae CLN2oe strain, active compounds read high
Outline: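 Whole-cell yeast growth assay. A strain engineered for altered cell-cycle control received compound, and inhibition relative to vehicle-treated cultures was recorded.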

[10] = NCI Yeast Anticancer Drug Screen. Data for the cln2 rad14 strain (AID 165);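 further: 0% = growth equal to vehicle treated cultures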; conditions: S. cerevisiae cln2 rad14 strain, active compounds read high
Outline: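 Yeast strain cln2 rad14, bearing defects in cell cycle control and DNA repair, serves as the test system; values reflect growth inhibition compared with vehicle.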

[11] = NCI Yeast Anticancer Drug Screen. Data for the bub3 strain (AID 167); conditions: S. cerevisiae bub3 mutant strain, active compounds read high
Outline: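 Growth of a checkpoint-deficient yeast mutant is measured after compound exposure. Values represent inhibition relative to vehicle.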

[12] = NCI Yeast Anticancer Drug Screen. Data for the wt2 strain (AID 169);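 further: 0% = growth of vehicle-treated yeast cultures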; conditions: S. cerevisiae wt2 strain growth inhibition, active compounds read high
Outline: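 Treated yeast vs. vehicle-treated yeast: growth inhibition determined.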

[13] = NCI Yeast Anticancer Drug Screen. Data for the mlh1 strain (AID 171);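 further: 0% = growth of vehicle-treated control cultures of the same strain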; conditions: S. cerevisiae mlh1 strain growth inhibition, active compounds read high
Outline: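 A yeast strain with a defined genetic lesion serves as the test organism. Cultures receive compound or vehicle, and growth is measured.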

[14] = NCI Yeast Anticancer Drug Screen. Data for the sgs1 strain (AID 173);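 further: 0% = growth of vehicle-only control cultures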; conditions: S. cerevisiae sgs1 mutant, active compounds read high
Outline: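 A genetically defined yeast mutant is incubated with the test compound, and its growth is compared to that of the same strain given vehicle.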

[15] = NCI Yeast Anticancer Drug Screen. Data for the mlh1 rad18 strain (AID 175); conditions: S. cerevisiae mlh1 rad18 strain growth inhibition, active compounds read high
Outline: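 Steps: expose repair-defective yeast to compound; measure growth; express inhibition against vehicle-treated controls.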

[16] = NCI Yeast Anticancer Drug Screen. Data for the rad18 strain (AID 177); conditions: S. cerevisiae rad18 mutant growth inhibition, active compounds read high
Outline: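 Measured value is growth inhibition of a yeast strain bearing a DNA repair alteration, referenced to vehicle-treated cells.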

[17] = at 5.0 µM (retest, dose inferred, filed as 0.5)
[18] = at 50.0 µM (retest, dose inferred, filed as 5.0)

Measured: growth inhibition

CC(C)(C)CC(C)(C)c1cc(O)c(O)c(CN2CCCCC2)c1
active: [5]; at 50.0 µM 71.8% | [10]; at 50.0 µM 73.7% | [11]; at 50.0 µM 78.6%
inactive: [1]; at 1.2 µM -2% | [1]; at 3.7 µM -3% | [1]; at 11.0 µM 1% | [1]; at 33.0 µM 12% | [1]; at 100.0 µM 32% | [2]; at 1.2 µM 0% | [2]; at 3.7 µM 1% | [2]; at 11.0 µM 4% | [2]; at 33.0 µM 10% | [2]; at 100.0 µM 7% | [3]; at 1.2 µM -5% | [3]; at 3.7 µM -6% | [3]; at 11.0 µM -12% | [3]; at 33.0 µM -14% | [3]; at 100.0 µM -11% | [4]; at 1.2 µM -1% | [4]; at 3.7 µM -1% | [4]; at 11.0 µM 0% | [4]; at 33.0 µM 3% | [4]; at 100.0 µM 67% | [5]; at 1.2 µM -1% | [5]; at 3.7 µM 0% | [5]; [17] 5% | [5]; at 11.0 µM 9% | [5]; at 33.0 µM 9% | [5]; [18] 54% | [5]; at 100.0 µM 25% | [6]; at 1.2 µM 0% | [6]; at 3.7 µM 1% | [6]; [17] 16% | [6]; at 11.0 µM 2% | [6]; at 33.0 µM 7% | [6]; [18] 11% | [6]; at 50.0 µM 57.9% | [6]; at 100.0 µM 24% | [7]; at 1.2 µM -1% | [7]; at 3.7 µM 2% | [7]; at 11.0 µM 10% | [7]; at 33.0 µM 30% | [7]; at 100.0 µM 68% | [8]; [17] -5% | [8]; [18] 35% | [8]; at 50.0 µM 57.4% | [9]; at 1.2 µM -3% | [9]; at 3.7 µM 1% | [9]; at 11.0 µM 0% | [9]; at 33.0 µM 9% | [9]; at 100.0 µM 49% | [10]; [17] -22% | [10]; [18] 13% | [11]; at 1.2 µM -3% | [11]; at 3.7 µM 2% | [11]; [17] -13% | [11]; at 11.0 µM -30% | [11]; at 33.0 µM 17% | [11]; [18] 59% | [11]; at 100.0 µM 27% | [12]; at 1.2 µM -2% | [12]; at 3.7 µM -1% | [12]; at 11.0 µM 1% | [12]; at 33.0 µM 11% | [12]; at 100.0 µM 39% | [13]; at 1.2 µM 3% | [13]; at 3.7 µM 3% | [13]; at 11.0 µM 4% | [13]; at 33.0 µM -24% | [13]; at 100.0 µM 55% | [14]; at 1.2 µM 1% | [14]; at 3.7 µM 1% | [14]; at 11.0 µM 7% | [14]; at 33.0 µM 24% | [14]; at 100.0 µM 63% | [15]; [17] 3% | [15]; [18] 45% | [15]; at 50.0 µM 65% | [16]; at 1.2 µM 5% | [16]; at 3.7 µM 3% | [16]; at 11.0 µM -38% | [16]; at 33.0 µM 28% | [16]; at 100.0 µM 62%
